In PubChem BioAssay:
For some assays here: Entries with a potency or affinity are not part of this list. The list shows a part of the results. Activity calls are given as the source filed them.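 Rule for the calls, unless noted: active = membrane potential signal shifting up or down by more than 3 SD of buffer-only wells, on both duplicate plates; inactive = the rest.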

Experiments:
[1] = target: Short transient receptor potential channel 4 (Mus musculus) (UniProt Q9QUQ5); assay: mouse TRPC4 membrane potential modulation by TRPC6 hits, confirmation, selectivity assay for TRPC6 inhibitor project, cell-based, second specificity screen, HEK293 TRPC4/mu-opioid (AID 2776;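 active = compounds whose fluorescence signal differed from control wells by over 3 SD, either direction, in both duplicate plates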); settings: HEK293 TRPC4/MOR, membrane potential dye fluorescence, at 10 µM, channel activated by saturating DAMGO dose; active compounds read high
[2] = test system: transient receptor potential cation channel C4 (TRPC4), mouse; assay: mouse TRPC4 modulation by TRPC6 hits, confirmation, selectivity assay for TRPC6 inhibitor project, cell-based, HEK293 TRPC4/mu-opioid, membrane potential dye (AID 2777;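 active = rise or fall in signal beyond 3 SD of buffer-only wells in both replicate plates, either sign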;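 note: integrated kinetic ratio of fluorescence range over baseline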); settings: membrane potential fluorescence, at 10 µM
[3] = nonspecific membrane potential effects, parental HEK293, confirmation, counter-screen for TRPC6 inhibitor project, cell-based, second counter screen (AID 2779;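 active = membrane potential signal moving either way by over 3 SD of the maximum-effect control, in both duplicate plates, meaning non-specific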); settings: parental HEK293 membrane potential dye fluorescence; at 10 µM; maximal acetylcholine challenge after compound addition
[4] = membrane potential modulation in parental HEK293, confirmation, counter-screen for TRPC6 inhibitor project, cell-based (AID 2780); settings: parental HEK293 membrane potential dye fluorescence; at 10 µM;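 for membrane potential signal change: plate controls were buffer EC0 wells for no effect and acetylcholine ECmax wells for full effect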
[5] = target: Short transient receptor potential channel 6 (Mus musculus) (UniProt Q61143); assay: mouse TRPC6 channel inhibitors, confirmation, HEK293 cells, membrane potential dye, duplicate (AID 488960;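 active = fluorescence ratio falls more than 5 SD below the full-stimulation control mean, in both duplicate runs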;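 for inhibition: integrated fluorescence ratio of peak minus minimum over baseline after agonist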); settings: ACh-evoked depolarization, at 10 µM; active compounds read high
[6] = target: Short transient receptor potential channel 6 (Mus musculus) (UniProt Q61143); assay: mouse TRPC6 channel activators, confirmation, HEK293 cells, membrane potential dye, duplicate (AID 488961;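 active = ratio signal rise beyond 5 SD above unstimulated control wells' mean, seen in both duplicate runs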); settings: HEK293-TRPC6 membrane potential dye fluorescence, FDSS, at 10 µM; active compounds read high
[7] = test system: TRPC4 beta (transient receptor potential cation channel C4), mouse; assay: activators of mouse TRPC4 channel, confirmation, cell-based, Fluo4 calcium, HEK293 TRPC4beta/mu-opioid, duplicates, 10 µM (AID 2426;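 active = fluorescence ratio normalized to control raised more than 50% in primary screen plus both repeat runs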;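 for activation: percent rise of integrated ratio over buffer wells lacking compound which define 0%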); settings: Fluo4 calcium fluorescence, at 10 µM; active compounds read high
[8] = test system: transient receptor potential cation channel C4 beta (TRPC4), mouse; assay: activators of mouse TRPC4 channel, confirmation, cell-based, second round, Fluo4, HEK293 TRPC4beta/mu-opioid, 1 µM (AID 2461;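 active = primary screen active and over 50% activation in each of two duplicate runs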); settings: Fluo4 calcium fluorescence, at 1 µM; active compounds read high
[9] = test system: TRPC4 (transient receptor potential cation channel C4 beta), mouse; assay: positive allosteric modulators of mouse TRPC4, confirmation, cell-based, second round, Fluo-4, HEK293 TRPC4beta/mu-opioid, 1 µM (AID 2554;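 active = primary screen hit whose fluorescence ratio, in both repeats, exceeds the weak agonist control mean by 3 SD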); settings: DAMGO EC20, Fluo-4 calcium flux, at 1 µM; active compounds read high
[10] = test system: TRPC4 beta (transient receptor potential cation channel C4), mouse; assay: positive allosteric modulators of mouse TRPC4, confirmation, cell-based, Fluo-4, HEK293 TRPC4beta/mu-opioid (AID 2555;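 active = primary screen hit whose calcium fluorescence ratio, in both repeats, exceeds the weak agonist control mean by 3 SD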); settings: DAMGO EC20, Fluo-4 calcium flux, at 10 µM; active compounds read high
[11] = target: Short transient receptor potential channel 4 (Mus musculus) (UniProt Q9QUQ5); assay: inhibitors of mouse TRPC4 channel, confirmation, cell-based, Fluo4, HEK293 TRPC4beta/mu-opioid (AID 2636;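 active = calcium signal cut by more than 3 SD below the full-agonist control yet still positive, in both repeats and the earlier primary screen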); settings: DAMGO, Fluo4 calcium flux, at 10 µM; active compounds read high
[12] = target: Short transient receptor potential channel 4 (Mus musculus) (UniProt Q9QUQ5); assay: inhibitors of mouse TRPC4 channel, confirmation, cell-based, second round, Fluo4, HEK293 TRPC4beta/mu-opioid, 1 µM (AID 2637;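 active = calcium signal ratio cut to more than 3 SD under the fully stimulated control mean yet still positive, in both repeats and the primary screen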); settings: Fluo4 calcium flux, DAMGO, at 1 µM; active compounds read high
[13] = target: Short transient receptor potential channel 4 (Mus musculus) (UniProt Q9QUQ5); assay: mouse TRPC4 channel inhibitors, dose response, cell-based, HEK293 TRPC4/mu-opioid, Fluo-4 calcium (AID 434942;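 active = primary screen inhibitor hit that blocks the TRPC4 channel at some tested dose, yielding a dose curve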)
[14] = target: Short transient receptor potential channel 6 (Mus musculus) (UniProt Q61143); assay: inhibition of mouse TRPC6 channel, confirmation, selectivity assay for TRPC4 inhibitor project, cell-based, HEK293, membrane potential dye, duplicate (AID 434948;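 active = active in primary screen and both duplicates, each dropping signal beyond three positive-control SD with fluorescence still positive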); settings: HEK293 TRPC6, membrane potential dye fluorescence, at 10 µM, stimulated with maximal-effect acetylcholine; active compounds read high
[15] = target: Short transient receptor potential channel 6 (Mus musculus) (UniProt Q61143); assay: activation of mouse TRPC6 channel, confirmation, selectivity assay for TRPC4 activator project, cell-based, HEK293, membrane potential dye, duplicate (AID 434950;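 active = membrane potential signal rise above negative control mean plus 3 SD in both duplicates, also active in the earlier TRPC4 screen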;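 for activation: 0% = buffer only wells and 100% = acetylcholine maximal-effect wells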); settings: HEK293 TRPC6, membrane potential fluorescence, at 10 µM; active compounds read high
[16] = target: Short transient receptor potential channel 6 (Mus musculus) (UniProt Q61143); assay: TRPC6 potentiation by TRPC4 potentiator hits, confirmation, selectivity assay for TRPC4 potentiator project, HEK293 cells, membrane potential dye, duplicate (AID 434952;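 active = compound raising the membrane signal above positive-control mean plus 3 SD in both repeats, and a primary screen hit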); settings: HEK293 TRPC6, membrane potential dye fluorescence, at 10 µM, maximal acetylcholine added after compound; active compounds read high
[17] = target: Short transient receptor potential channel 4 (Mus musculus) (UniProt Q9QUQ5); assay: calcium flux activators in TRPC4/5HT1a cells, counter-screen for TRPC4 activator project, cell-based, second counter screen, HEK293 TRPC4/5HT1a, Fluo-4 (AID 434977;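 active = calcium signal rise above buffer-control mean plus 5 SD in both duplicates, and also a hit in the primary screen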;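 note: plate controls were assay buffer for no effect and maximal serotonin response for full effect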); settings: Fluo-4 calcium flux, at 10 µM; active compounds read high
[18] = calcium flux inhibitors in TRPC4/5HT1a cells, confirmation, counter-screen for TRPC4 inhibitor project, cell-based, second counter screen, HEK293 TRPC4/5HT1a, Fluo-4 (AID 434978;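 active = primary screen active whose calcium signal fell more than 3 SD beyond the full-serotonin control mean in both duplicate plates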;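 for outcome: serotonin given first at submaximal then at maximal dose after compound preincubation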); settings: Fluo-4 calcium flux, at 10 µM, serotonin added to trigger calcium flux; active compounds read high
[19] = test system: TRPC4 (mouse), co-expressed with 5HT1a in HEK293; assay: calcium flux potentiators in TRPC4/5HT1a cells, confirmation, counter-screen for TRPC4 potentiator project, cell-based, second counter screen, HEK293 TRPC4/5HT1a, Fluo-4 (AID 434979;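 active = signal rise over 3 SD above mean of control wells given weak agonist, in both repeats and first screen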); settings: Fluo-4 calcium flux, at 10 µM, serotonin added at its EC20 dose; active compounds read high
[20] = calcium flux activation in mu-opioid HEK293 cells, confirmation, counter-screen for TRPC4 activator project, cell-based, HEK293 mu-opioid receptor line (AID 449723;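 active = hit in primary screen, with calcium signal over 5 SD above buffer well mean in both duplicates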;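 note: counter screen cells carry the mu-opioid receptor alone and lack TRPC4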); settings: Fluo-4 calcium fluorescence, at 10 µM; active compounds read high
[21] = calcium flux enhancement in mu-opioid HEK293 cells, confirmation, counter-screen for TRPC4 allosteric potentiator project, cell-based, HEK293 mu-opioid receptor line (AID 449724;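 active = calcium signal rise more than 3 SD above the low-dose agonist control mean, in both duplicate plates and the primary screen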); settings: Fluo-4 calcium flux, at 10 µM, compound added before EC20 DAMGO stimulus; active compounds read high
[22] = target: Short transient receptor potential channel 4 (Mus musculus) (UniProt Q9QUQ5); assay: TRPC4 positive allosteric modulators, dose response, cell-based, HEK293 TRPC4/mu-opioid, Fluo-4 calcium, EC20 DAMGO (AID 434941;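 active = earlier screen potentiator hit that boosts the TRPC4 ion channel at some dose, with a dose response; inactive = no potentiation, no dose response, or not a prior hit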;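 note: calcium entry triggered by an EC20 dose of DAMGO at the co-expressed mu-opioid receptor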)
[23] = thallium flux activation in parental CHO cells, counter-screen for KCNQ1 potentiator project (AID 493006;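 active = duplicate-averaged activation above buffer control mean plus 5 SD of those controls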;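 note: fluorescence ratio of max minus min over baseline after K+ and Tl+ depolarization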); settings: parental CHO-K1 cells, FluxOR thallium flux, at 10 µM; active compounds read high
[24] = target: Potassium voltage-gated channel subfamily KQT member 1 (Homo sapiens) (UniProt P51787); assay: KCNQ1 potassium channel potentiators, confirmation, FluxOR thallium flux, CHO cells, duplicates (AID 493007;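 active = potentiation averaged over duplicate wells exceeding buffer-only control mean by more than 3 SD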;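 note: 0% = buffer-only wells and 100% = R-L3 activator control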); settings: KCNQ1 cell line, FluxOR thallium flux fluorescence, at 10 µM; active compounds read high, % of reference activator effect, buffer zero
[25] = target: Potassium voltage-gated channel subfamily KQT member 2 (Rattus norvegicus) (UniProt O88943); assay: rat KCNQ2 channel potentiation, selectivity assay for KCNQ1 potentiator project, KCNQ2-CHO-K1 cells (AID 493009;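 active = mean duplicate potentiation above the buffer control mean plus 5 SD of buffer wells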;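 note: assay conditions were tuned for KCNQ1 rather than KCNQ2 modulators; signal is max minus min fluorescence divided by baseline after thallium stimulus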); settings: FluxOR thallium flux fluorescence, at 10 µM; active compounds read high, scaled: buffer 0, activator control 100
[26] = target: Potassium voltage-gated channel subfamily KQT member 1 (Homo sapiens) (UniProt P51787); assay: KCNQ1 channel current potentiators, confirmation, orthogonal assay for KCNQ1 potentiator project, IonWorks patch clamp, KCNQ1-CHO cells (AID 493184;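 active = current rise at least 3 SD above the untreated control mean in each of two repeat wells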); settings: automated patch clamp current, at 10 µM; active compounds read high
[27] = target: Potassium voltage-gated channel subfamily KQT member 1 (Homo sapiens) (UniProt P51787); assay: KCNQ1 potassium channel inhibitors, confirmation, cell-based, Tl flux, duplicate (AID 588353;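 active = primary screen active, with duplicate mean exceeding buffer control mean plus 3 SD of buffer wells, cut at about 28% in these data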;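 note: 0% = buffer control ratio and 100% = XE991 inhibitor control ratio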); settings: KCNQ1 cell line, FluxOR thallium flux fluorescence, at 10 µM, active compounds read high
[28] = thallium flux effects in parental CHO cells, counter-screen for KCNQ1 inhibitor project, cell-based, Tl flux (AID 588366;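 active = mean of duplicate thallium-flux fluorescence ratios in parental host cells more than 5 SD below the buffer control mean, cut at about 0.38 in these data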;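 note: ratio is peak minus minimum fluorescence divided by baseline fluorescence; actives read low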); settings: parental CHO-K1, FluxOR thallium flux fluorescence ratio; at 10 µM; active compounds read low; zero means no signal rise above baseline
[29] = target: Potassium voltage-gated channel subfamily KQT member 2 (Rattus norvegicus) (UniProt O88943); assay: KCNQ2 channel inhibition, selectivity assay for KCNQ1 inhibitor project, cell-based (AID 651746;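 active = mean percent inhibition of the KCNQ2 thallium signal more than 5 SD above the buffer-only control wells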;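 note: 0% = buffer control wells and 100% = XE-991 inhibitor control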); settings: KCNQ2 cells, FluxOR thallium flux fluorescence, at 10 µM; active compounds read high
[30] = target: Potassium voltage-gated channel subfamily E member 1 (Homo sapiens) + Potassium voltage-gated channel subfamily KQT member 1 (Homo sapiens) (UniProt P15382+P51787); assay: KCNQ1/KCNE1 channel inhibition, selectivity assay for KCNQ1 inhibitor project, CHO-K1 cells, thallium flux, FluxOR (AID 652147;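 active = mean percent inhibition of duplicate wells above the buffer-only control mean plus 3 SD of those controls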); settings: FluxOR thallium flux fluorescence, at 10 µM; active compounds read high
Sequence of Potassium voltage-gated channel subfamily E member 1 (Homo sapiens) + Potassium voltage-gated channel subfamily KQT member 1 (Homo sapiens) (P51787 whole entry, looked up): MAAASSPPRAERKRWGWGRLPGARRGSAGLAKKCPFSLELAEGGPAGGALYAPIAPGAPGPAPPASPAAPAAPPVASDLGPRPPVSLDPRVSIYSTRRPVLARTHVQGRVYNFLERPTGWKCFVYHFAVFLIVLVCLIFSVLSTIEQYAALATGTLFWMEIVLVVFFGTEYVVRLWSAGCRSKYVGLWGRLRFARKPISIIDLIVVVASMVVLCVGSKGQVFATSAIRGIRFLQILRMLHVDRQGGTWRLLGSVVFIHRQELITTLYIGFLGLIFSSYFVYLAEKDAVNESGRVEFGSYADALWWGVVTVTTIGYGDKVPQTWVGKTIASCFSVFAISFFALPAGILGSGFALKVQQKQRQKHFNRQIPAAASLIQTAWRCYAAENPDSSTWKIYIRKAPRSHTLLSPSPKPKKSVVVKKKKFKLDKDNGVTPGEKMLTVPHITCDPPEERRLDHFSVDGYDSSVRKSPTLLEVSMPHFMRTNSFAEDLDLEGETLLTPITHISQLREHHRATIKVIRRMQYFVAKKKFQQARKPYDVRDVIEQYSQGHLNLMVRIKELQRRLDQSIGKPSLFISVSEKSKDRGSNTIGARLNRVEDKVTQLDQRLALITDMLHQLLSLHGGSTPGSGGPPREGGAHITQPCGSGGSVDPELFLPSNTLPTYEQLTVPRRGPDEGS

Sequence of Short transient receptor potential channel 4 (Mus musculus) (Q9QUQ5 whole entry, looked up): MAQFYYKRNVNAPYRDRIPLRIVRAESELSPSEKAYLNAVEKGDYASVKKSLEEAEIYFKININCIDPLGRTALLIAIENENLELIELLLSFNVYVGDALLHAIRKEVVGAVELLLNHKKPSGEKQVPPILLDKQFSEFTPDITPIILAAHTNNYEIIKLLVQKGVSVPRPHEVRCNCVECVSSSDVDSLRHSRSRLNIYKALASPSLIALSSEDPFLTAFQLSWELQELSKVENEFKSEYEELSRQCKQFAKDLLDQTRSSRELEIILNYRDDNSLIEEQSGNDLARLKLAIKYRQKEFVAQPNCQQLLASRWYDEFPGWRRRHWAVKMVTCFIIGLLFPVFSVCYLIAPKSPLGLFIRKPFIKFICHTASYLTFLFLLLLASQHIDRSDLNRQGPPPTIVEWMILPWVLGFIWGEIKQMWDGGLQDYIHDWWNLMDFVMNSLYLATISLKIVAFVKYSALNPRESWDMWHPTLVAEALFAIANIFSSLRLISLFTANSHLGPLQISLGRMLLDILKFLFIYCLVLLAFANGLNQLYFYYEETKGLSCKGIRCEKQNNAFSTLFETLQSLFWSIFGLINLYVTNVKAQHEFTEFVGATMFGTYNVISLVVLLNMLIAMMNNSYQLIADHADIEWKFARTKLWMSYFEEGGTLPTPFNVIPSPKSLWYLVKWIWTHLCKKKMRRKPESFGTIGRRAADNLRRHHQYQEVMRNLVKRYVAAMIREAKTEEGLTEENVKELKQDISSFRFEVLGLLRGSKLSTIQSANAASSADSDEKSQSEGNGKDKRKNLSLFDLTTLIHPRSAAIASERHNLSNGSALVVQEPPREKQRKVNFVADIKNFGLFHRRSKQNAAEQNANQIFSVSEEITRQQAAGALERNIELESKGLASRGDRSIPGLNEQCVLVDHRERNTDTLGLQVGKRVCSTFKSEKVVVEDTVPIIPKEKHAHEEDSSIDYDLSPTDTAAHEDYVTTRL
Sequence of Short transient receptor potential channel 6 (Mus musculus) (Q61143 whole entry, looked up): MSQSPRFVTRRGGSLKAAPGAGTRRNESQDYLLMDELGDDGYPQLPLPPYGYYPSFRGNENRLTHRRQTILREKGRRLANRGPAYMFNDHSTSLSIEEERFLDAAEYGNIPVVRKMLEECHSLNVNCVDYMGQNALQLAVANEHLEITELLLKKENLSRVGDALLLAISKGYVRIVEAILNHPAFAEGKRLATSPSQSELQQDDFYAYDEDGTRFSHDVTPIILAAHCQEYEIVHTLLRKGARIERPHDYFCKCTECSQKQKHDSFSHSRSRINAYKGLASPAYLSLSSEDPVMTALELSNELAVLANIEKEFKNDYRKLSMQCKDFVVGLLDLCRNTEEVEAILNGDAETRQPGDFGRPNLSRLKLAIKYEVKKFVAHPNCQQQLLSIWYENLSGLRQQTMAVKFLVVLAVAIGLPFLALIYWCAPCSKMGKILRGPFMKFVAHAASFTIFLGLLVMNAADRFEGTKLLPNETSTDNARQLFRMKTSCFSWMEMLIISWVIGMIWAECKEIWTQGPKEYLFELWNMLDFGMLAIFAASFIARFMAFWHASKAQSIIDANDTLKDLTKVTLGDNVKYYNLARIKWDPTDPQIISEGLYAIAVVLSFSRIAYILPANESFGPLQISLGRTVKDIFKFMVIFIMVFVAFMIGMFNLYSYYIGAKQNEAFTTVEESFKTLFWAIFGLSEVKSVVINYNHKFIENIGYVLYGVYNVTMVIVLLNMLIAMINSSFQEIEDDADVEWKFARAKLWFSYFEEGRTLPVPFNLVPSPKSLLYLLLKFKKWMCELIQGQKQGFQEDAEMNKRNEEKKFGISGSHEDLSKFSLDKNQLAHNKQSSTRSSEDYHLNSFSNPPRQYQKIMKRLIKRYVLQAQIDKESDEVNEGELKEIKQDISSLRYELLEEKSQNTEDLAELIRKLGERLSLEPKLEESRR
Sequence of Potassium voltage-gated channel subfamily KQT member 1 (Homo sapiens) (P51787 whole entry, looked up): as the sequence (P51787 whole entry, looked up) above
Sequence of Potassium voltage-gated channel subfamily KQT member 2 (Rattus norvegicus) (O88943 whole entry, looked up): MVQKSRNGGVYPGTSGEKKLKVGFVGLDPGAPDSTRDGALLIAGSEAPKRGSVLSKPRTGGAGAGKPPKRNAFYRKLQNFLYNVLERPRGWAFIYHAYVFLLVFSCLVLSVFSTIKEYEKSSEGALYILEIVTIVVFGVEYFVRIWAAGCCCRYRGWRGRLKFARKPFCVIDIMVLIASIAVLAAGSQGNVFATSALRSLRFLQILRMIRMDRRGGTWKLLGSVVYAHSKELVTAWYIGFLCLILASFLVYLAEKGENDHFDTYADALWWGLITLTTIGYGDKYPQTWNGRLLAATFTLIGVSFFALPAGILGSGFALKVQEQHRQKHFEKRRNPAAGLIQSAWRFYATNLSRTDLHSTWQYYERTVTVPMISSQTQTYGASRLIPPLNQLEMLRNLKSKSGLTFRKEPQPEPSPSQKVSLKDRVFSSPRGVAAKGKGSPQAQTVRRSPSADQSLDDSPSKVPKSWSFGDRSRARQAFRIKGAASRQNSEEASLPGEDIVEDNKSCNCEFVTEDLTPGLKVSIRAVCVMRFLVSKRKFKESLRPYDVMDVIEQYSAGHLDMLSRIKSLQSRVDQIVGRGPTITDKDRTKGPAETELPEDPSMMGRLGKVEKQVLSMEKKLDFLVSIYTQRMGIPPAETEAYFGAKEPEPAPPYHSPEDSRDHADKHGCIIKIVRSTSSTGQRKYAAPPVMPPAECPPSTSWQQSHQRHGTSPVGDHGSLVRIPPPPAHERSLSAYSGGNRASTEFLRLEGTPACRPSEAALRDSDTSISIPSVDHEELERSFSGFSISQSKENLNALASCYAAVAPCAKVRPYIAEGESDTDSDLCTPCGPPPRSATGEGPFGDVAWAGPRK

C=C(C)c1cccc(C(C)(C)NC(=O)NCCN(CC)CC)c1
active: activity change, negative = inhibition [2] 1.45% | membrane potential signal change [4] 0.09% | inhibition [5] 54.4%
inactive: outcome [1] | outcome [3] | outcome [6]

CCCCCOc1ccc(CSC2=NCCN2)cc1[N+](=O)[O-]
active: inhibition [1] 59% | inhibition [5] 54.9%
inactive: outcome [2] | outcome [3] | outcome [4] | outcome [6]

COc1cc(/C=C2/SC(=S)N(Cc3ccccc3)C2=O)cc(Cl)c1O
inactive: outcome [8] | outcome [11] | outcome [12] | outcome [13] | outcome [14] | outcome [18] | outcome [19]
active: activation [7] 144% | potentiation [9] 11% | potentiation [10] 21% | activation [15] 930% | potentiation, percent of control [16] 310% | activation [17] 156% | activation [20] 165% | activation [21] 1140%

c1ccc(C2c3[nH]c4ccccc4c3CCN2Cc2cccn2-c2cccnc2)nc1 (configuration not stated)
inactive: outcome [1] | outcome [3] | outcome [5] | outcome [6]
active: activity change, negative = inhibition [2] -10.1% | membrane potential signal change [4] -129%

CCOC(=O)c1c(NC(=O)COC(=O)Cc2c[nH]c3ccccc23)sc(C(=O)N(C)C)c1C
active: activation [7] 194% | potentiation [9] 15% | potentiation [10] 55% | activation [15] 46% | activation [17] 107% | potentiation [19] 60%
inactive: outcome [8] | outcome [11] | outcome [12] | outcome [13] | outcome [14] | outcome [16] | outcome [18] | outcome [20] | outcome [21]

CC(C)(C)NCc1cc(Br)ccc1OC1CCCC1
active: inhibition [1] 36% | activity change, negative = inhibition [2] 74.6% | signal change vs control [3] 5% | membrane potential signal change [4] 38.4% | inhibition [5] 123%

CC1Cc2ccccc2N1C(=O)CSc1nc2c(c(=O)n(C)c(=O)n2C)n1Cc1ccccc1 (configuration not stated)
active: activation [7] 320% | potentiation [9] 65% | inhibition [11] 83% | activation [15] 37.5% | activation [17] 85.8% | inhibition [18] 11.2% | potentiation [19] 18.8%
inactive: outcome [8] | outcome [10] | outcome [12] | outcome [14] | outcome [16] | outcome [20] | outcome [21]

CC(C)(C)c1ccc(C(=O)NC(=S)NNC(=O)COc2ccccc2)cc1
active: inhibition [11] 78% | activation [17] 16.6% | inhibition [18] 27.8% | activation [23] 186% | potentiation [24] 59.5% | potentiation [25] 208%
inactive: outcome [7] | outcome [8] | outcome [9] | outcome [10] | outcome [12] | outcome [22] | outcome [14] | outcome [15] | outcome [16] | outcome [19] | outcome [20] | outcome [21] | outcome [26]

CCCc1cc(=S)n2c([nH]c3ccccc32)c1C#N
inactive: outcome [1] | outcome [3] | fluorescence ratio (Tl flux) [28] 0.394 | outcome [30]
active: activity change, negative = inhibition [2] 33.6% | membrane potential signal change [4] 22.1% | inhibition [5] 51.5% | inhibition [27] 80.5% | inhibition [29] 91.3%

Cn1c(=NC(=O)c2cnccn2)sc2ccccc21
active: activity change, negative = inhibition [2] -25.3% | signal change vs control [3] 24.5% | membrane potential signal change [4] -416%
inactive: outcome [1] | outcome [5] | outcome [6]

CC1CC(C)CN(C/C=C/c2ccccc2[N+](=O)[O-])C1 (configuration not stated)
active: activity change, negative = inhibition [2] 4.24% | signal change vs control [3] 266% | membrane potential signal change [4] 0.38%
inactive: outcome [1] | outcome [5] | outcome [6]
